Source: PubChem
AMA1 RON2 block – AMA1-RON2 (P. falciparum) interaction inhibition; AlphaScreen AMA1-biotinylated RON2 peptide binding; Potency, µM (doses to about 58.2 µM), without a hit: top-dose activity change, negative = inhibition, most hits filed as inhibitors; 360,000 compounds, 0.2% hits;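 note: 0% = vehicle wells and -100% = peptide control; nearly all actives have a fitted effect of over 45% in size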
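AMA1 (3D7) with his tag at 25 nM final met compounds first, then biotinylated RON2 peptide at 25 nM; detection used donor plus acceptor beads, 10 µg/mL apiece, read by AlphaScreen after 30 min at room temperature.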
AmpC no deterg – AmpC beta-lactamase inhibition without detergent; P00811; AmpC nitrocefin hydrolysis, absorbance 480 nm, 0.0001% Triton; Potency, µM (highest dose often 57.1 µM), inactives show top-dose activity change, negative = inhibition, usual class: inhibitors; 330,000 compounds, 0.52% hits;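 note: plate controls were no compound for no effect and no enzyme for full effect; nearly all actives have a fitted effect of over 20% in size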
Target sequence (P00811 whole entry, looked up): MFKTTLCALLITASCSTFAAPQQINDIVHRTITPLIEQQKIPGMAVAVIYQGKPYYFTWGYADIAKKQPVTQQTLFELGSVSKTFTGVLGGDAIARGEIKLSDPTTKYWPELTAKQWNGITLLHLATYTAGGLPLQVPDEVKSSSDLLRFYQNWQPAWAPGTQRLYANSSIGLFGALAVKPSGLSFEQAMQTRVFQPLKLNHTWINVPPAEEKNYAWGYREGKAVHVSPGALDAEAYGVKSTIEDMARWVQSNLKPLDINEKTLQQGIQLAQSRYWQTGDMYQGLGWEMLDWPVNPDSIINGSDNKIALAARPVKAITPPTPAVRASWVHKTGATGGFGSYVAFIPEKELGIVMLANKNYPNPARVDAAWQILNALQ
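AmpC (5.3 nM in the dispensed reagent) in 20 mM phosphate pH 7.0 with 0.01% (detergent screen) or 0.0001% Triton X-100 was preincubated with compounds for 15 min at room temperature. Nitrocefin was then added from an 800 uM solution, and hydrolysis was followed at 480 nm.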
Pf growth 48h – inhibits P. falciparum growth in the first generation, 48 h | P. falciparum luciferase growth in erythrocytes, 48 h | Potency, µM (titrated, usually from 28.7 µM), inactives show at the highest dose activity change, negative = inhibition, actives largely listed as inhibitors | 310,000 compounds, 5.9% hits
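Luminescence readout; reporter = integrated firefly luciferase in P. falciparum. RBC culture at 2% hematocrit, 0.1% parasitemia final, 37 C/5% CO2; decreased signal taken as growth inhibition.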
Pf growth 96h – inhibits malaria parasite growth, 96 h | P. falciparum luciferase reporter growth, 96 h | Potency, µM (doses to about 28.7 µM), without a hit: at the top dose activity change, negative = inhibition, hits mostly inhibitors | 320,000 compounds, 6.9% hits | AID 504834
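Luminescence readout: decreased luciferase signal marks inhibited growth of reporter-expressing P. falciparum in infected red cells (2% hematocrit, 0.05% parasitemia final), exposed to compound two generations (96 h, 37 C, 5% CO2).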
HCV inh – blocks hepatitis C virus. Potency, µM (highest dose often 41.8 µM), for inactives: top-dose activity change, negative = inhibition, most hits filed as inhibitors. 340,000 compounds, 3.4% hits. AID 651820. Huh7.5.1 HCVcc-Cre infection, luciferase reporter, 44 h
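A cell-based infection assay in which seeded cells (1,000 per well) receive test compound after 4 h, are inoculated with HCVcc-Cre at approximately 0.5 moi, and are incubated 44 h before luminescence detection.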
AmpC detergent – AmpC beta-lactamase inhibition with detergent present; P00811; AmpC hydrolysis of nitrocefin, absorbance 480 nm, 0.01% Triton; Potency, µM (titrated, usually from 114 µM), for the others: at the top dose activity change, negative = inhibition, most hits filed as inhibitors; 370,000 compounds, 0.041% hits; AID 485294;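 note: 0% = no-compound wells and -100% = no-enzyme wells; nearly all actives have a fitted effect of over 25% in size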
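20 mM phosphate pH 7.0 + 0.01% (detergent screen) or 0.0001% Triton X-100; 5.3 nM AmpC reagent; cpd preinc 15 min RT; nitrocefin (800 uM stock) to start; A480 q20 s × 4 min; Activity was normalised to no-enzyme and no-compound control wells.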
* hit, by the source's call; [ ] = remark or other dose. Hits are enriched below; roughly 11% of the tested compounds scored in any of these assays. Calls come from the whole dose curve; as a rule, active = well fitted curve in the direction sought with a large enough effect; inconclusive = small, poorly fitted or top-dose-only effect, or another doubt; inactive = no such curve, though single readings can be large; an effect the other way counts as inactive or inconclusive. Unless noted, % is set by controls: 0 for no effect and ±100 for the full control effect; potency is the fitted concentration of half-maximal effect.

For O=C(Oc1ccccc1N1C(=O)CCC1=O)c1ccco1 the results were AMA1 RON2 block -7%, AmpC no deterg -22%, Pf growth 48h -9%, Pf growth 96h 9.3µM*, HCV inh 18% and AmpC detergent 0%.
`CCCCC(O)(c1ccc(OC)cc1)C(CN1CCOCC1)c1ccccc1` (stereo not drawn) gave AMA1 RON2 block -13%, AmpC no deterg 182%, Pf growth 96h 24%, HCV inh -21% and AmpC detergent -17%.
`CC(C)CCNC(=O)c1c[nH]c2ccc(S(=O)(=O)Nc3cccc(C(F)(F)F)c3)cc2c1=O` gave AmpC detergent 11%.
`Cc1ccc(CSCCNC(=O)c2ccc(C)cc2)cc1` gave AMA1 RON2 block 2%, AmpC no deterg -9%, Pf growth 48h 13µM*, Pf growth 96h 0%, HCV inh -4% and AmpC detergent 1%.
CC(C)(C)C1c2[nH]c3ccccc3c2CCN1CCCn1cccn1 (stereo not drawn) was read as AMA1 RON2 block 13%, AmpC no deterg -2%, Pf growth 48h inconclusive, Pf growth 96h 5.9µM*, HCV inh 4% and AmpC detergent 4%.
CC(C)CC(=O)Nc1ccc(S(=O)(=O)N2CCCC2)cc1 was read as AMA1 RON2 block 0%, AmpC no deterg -14%, Pf growth 48h -2%, Pf growth 96h inconclusive, HCV inh 5% and AmpC detergent -16%.
Screening CCc1ccccc1NC(=O)N1CCC(NC(=O)C(Cc2ccccc2)NC(C)=O)CC1 (stereo not drawn) returned AMA1 RON2 block 2%, AmpC no deterg 1%, Pf growth 48h -15%, Pf growth 96h 1%, HCV inh -5% and AmpC detergent -3%.
Nc1ccc(Br)cc1C(=O)O was read as AMA1 RON2 block -10%, AmpC no deterg -14%, Pf growth 48h -2%, Pf growth 96h inconclusive, HCV inh 7% and AmpC detergent -11%.
`CC(C)C[C@@H](NC(=O)[C@@H](Cc1ccccc1)NC(=O)c1cnccn1)B(O)O` gave Pf growth 48h 0.12µM* and Pf growth 96h 0.034µM*.
For Cc1cccc(NC(=O)C2CCN(c3nc4ccccc4[nH]3)CC2)c1C the results were AmpC detergent 2%.
For COc1cc(OC)cc(C(=O)N2CCCC(Nc3ccc(F)cc3)C2)c1 (stereo not drawn) the results were AMA1 RON2 block 2%, AmpC no deterg 31%, Pf growth 48h -3%, Pf growth 96h 0%, HCV inh 0% and AmpC detergent inconclusive.
Screening NC(=O)N/N=C/c1cn(-c2ccccc2)nc1-c1ccccc1 returned AMA1 RON2 block 18%, AmpC no deterg 17%, Pf growth 48h -51%, Pf growth 96h inconclusive, HCV inh -25% and AmpC detergent -8%.
Screening COc1ccc(CCNC(=O)C2CCC(CNS(=O)(=O)c3ccc(C)cc3)CC2)cc1OC (stereo not drawn) returned AmpC detergent 1%.
O=c1[nH]c(Sc2ccc([N+](=O)[O-])cc2[N+](=O)[O-])nc2ccccc12 was read as AMA1 RON2 block 1% and HCV inh inconclusive.
For CCc1ccc(NC(=O)COC(=O)C2(c3ccc(Cl)cc3)CCCC2)cc1 the results were AMA1 RON2 block 28%, AmpC no deterg -31%, Pf growth 48h -15%, Pf growth 96h 15µM*, HCV inh inconclusive and AmpC detergent -10%.
`Cc1sc2ncn(CC(=O)N3CCN(c4ccccc4F)CC3)c(=O)c2c1S(=O)(=O)N1CCN(c2ncccn2)CC1` gave AmpC detergent 16%.
COc1ccc(Cn2c(=O)c3oc4ccccc4c3n(Cc3ccc(F)cc3)c2=O)cc1 was read as AmpC detergent 21%.
C#C[C@]1(O)CC[C@@H]2[C@H]3CCC4=CC(=O)CC[C@H]4[C@H]3C(=C)C[C@@]21CC was read as Pf growth 48h -49% and Pf growth 96h -89%.
Cc1cccc(-c2nc(C#N)c(N3CCC(C)CC3)o2)c1 was read as AMA1 RON2 block 18%, AmpC no deterg -2%, Pf growth 48h 33%, Pf growth 96h 27%, HCV inh 5% and AmpC detergent 1%.
`COc1ccccc1NS(=O)(=O)c1ccc(C(=O)N2CCCCCC2)cc1` gave AMA1 RON2 block 6%, AmpC no deterg 40% and HCV inh -12%.
Screening Cc1ccc(C(=O)NCCN2C3=NC[C@H](C)N3C[C@H]2Cc2ccc(O)cc2)cc1Br returned AMA1 RON2 block -2%, AmpC no deterg -14%, Pf growth 48h inconclusive, Pf growth 96h 13µM*, HCV inh 4% and AmpC detergent -8%.
`CC1CCN(c2ccc(NC(=O)Cc3ccccc3)cc2)CC1` gave AMA1 RON2 block -7%, AmpC no deterg -15%, Pf growth 48h 19%, Pf growth 96h inconclusive, HCV inh 6% and AmpC detergent 3%.
Screening CCCCn1c(N)c(N(CCOC)C(=O)C2CCN(c3ncnc4sc(C)c(C)c34)CC2)c(=O)[nH]c1=O returned AMA1 RON2 block -4%, AmpC no deterg inconclusive, Pf growth 48h 12µM*, Pf growth 96h 12µM*, HCV inh inconclusive and AmpC detergent inconclusive.
CC(=O)Nc1ccc(/C(C)=N\NC(=O)c2ccc(-c3ccccc3)cc2)cc1 was read as AmpC no deterg -24%, Pf growth 48h 0.66µM*, Pf growth 96h inconclusive and AmpC detergent 3%.
`COc1ccc(/C=N/Nc2nc(N3CCCC3)nc(N3CCCC3)n2)cc1` gave AMA1 RON2 block 4%, AmpC no deterg -29%, Pf growth 48h -5%, Pf growth 96h 14%, HCV inh inconclusive and AmpC detergent -12%.
Screening Cc1noc(C)c1COc1cccc(C(=O)Nc2ccccc2N2CCOCC2)c1 returned AMA1 RON2 block -18%, AmpC no deterg 51%, Pf growth 48h inconclusive, Pf growth 96h 13µM*, HCV inh inconclusive and AmpC detergent -6%.
COc1cccc(Cn2c(Oc3ccccc3)nc3c2c(=O)n(C)c(=O)n3C)c1 was read as AMA1 RON2 block -24%, AmpC no deterg 137%, Pf growth 48h 0.66µM*, Pf growth 96h inconclusive, HCV inh inconclusive and AmpC detergent inconclusive.
For O=C(NCCC(=O)N(CCc1ccccc1)Cc1ccccc1)c1ccc(Br)cc1 the results were AMA1 RON2 block 40%, AmpC no deterg 23%, Pf growth 48h inconclusive, Pf growth 96h 13µM*, HCV inh 5% and AmpC detergent -9%.
